Screens (PubChem)
GRIN3A LBD mod: modulators (binders) of human NR3A ligand-binding domain; 340,000 tested, 2.5% active; NR3A LBD differential scanning fluorimetry, Tm shift; 0% = protein alone, 100% = glycine-bound protein; Tm shift relative to glycine control, % at 25 µM; AID 1259313;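 active means melting temperature shift of at least 10% of the positive control shift, at one fixed dose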
beta cell repl: MIN6 beta-cell proliferation induction. AID 2380. MIN6 cells proliferation, ATPlite luminescence, 48 h; cells starved in 0.2% serum; 100% = growth in 10% serum. 330,000 tested, 0.29% active. proliferation, % at 10 µM;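 active means compounds whose signal lies at least 3.5 SD above the mean of all wells on their plate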
MPTP inh: inhibitors of mitochondrial permeability transition pore; isolated mouse mitochondria, Ca2+ swelling absorbance, 30 min; inhibition, % at 10 µM; 360,000 tested, 1.4% active; AID 602449;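 active means inhibition of 50% or more, scaled per plate between neutral and stimulator controls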
FAS-TE inh: blocks the thioesterase domain of human fatty acid synthase | AID 602261 | P49327 | recombinant FAS-TE, OMFH fluorogenic substrate, fluorescence endpoint | inhibition, % at 15 µM | 360,000 tested, 0.67% active;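 active means compounds whose normalised, plate-corrected inhibition of enzyme fluorescence in the single-dose primary screen is 50% or more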
p-CIP stab down: compounds decreasing mouse p/CIP protein stability; F442A p/CIP-EGFP cells, EGFP fluorescence, 16 h; AID 1984; Q05BA5; decrease of EGFP signal, % at 10 µM; 290,000 tested, 0.01% active;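 active means EGFP signal decrease of at least 30% at 10 µM or well 3 SD below plate mean, unless failing retest; inactive means the rest, including hits failing retest or dose response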
Numbers stand for hits; 0 = inactive; - = no result shown. Compounds with a hit are over-represented: about 4.1% of the library has one in this group of screens.

SMILES | GRIN3A LBD mod | beta cell repl | MPTP inh | FAS-TE inh | p-CIP stab down
Cc1cccc2[nH]c(-c3ccc(NC(=O)c4ccco4)cc3)nc12 | 31.4 | 0 | 0 | 0 | 0
C=C1C(=O)C23C(O)C1CCC2C12CCCC(C)(COC(C)=O)C1C(O)C3(O)OC2 (stereo not given) | 0 | - | 0 | 0 | -
O=S(=O)(c1cccs1)N1CN(C2CCCCC2)c2nc3ccccc3nc21 | 0 | 0 | 0 | 0 | 0
O=C(CSc1nn(-c2ccccc2)c(=S)s1)Nn1cnnc1 | 0 | 0 | 0 | 0 | 0
O=C(CN1CCCCC1)NCC1(c2ccccc2)CCCC1 | 0 | 0 | 0 | 0 | 0
Cc1cccc(NC(=O)c2oc(=O)c3ccccc3c2-c2ccccc2)c1C | 16 | 0 | 0 | 0 | 0
Cc1ccc(O)c(-c2cc(C(=O)Nc3ccc(S(=O)(=O)N4CC(C)OC(C)C4)cc3)[nH]n2)c1 (stereo not given) | 34.7 | 0 | 0 | 0 | 0
COc1ccc(NC(=O)C(CCCCNC(=O)OC(C)(C)C)NC(=O)OCc2ccccc2)cc1 (stereo not given) | 0 | 0 | 0 | 0 | 0
COCCNC(=O)[C@@]1(C)C=C[C@@H](Cc2ccccc2)N1C(=O)c1ccccc1 | 0 | 0 | 0 | 0 | 0
CCCCOC(=O)c1ccc(NC(=O)/C=C/c2cccs2)cc1 | 19.0 | 0 | 0 | 0 | 0
Cc1ccc(SCc2c(C(=O)N/N=C/c3ccccc3)nnn2-c2nonc2N)cc1 | 33 | 0 | 0 | 0 | 0
CCOC(=O)NNC(=O)C1CCC(C)CC1 (stereo not given) | 0 | 0 | 0 | 0 | 0
COC(=O)c1c(NC(=O)COC(=O)C2CCC2)sc(C)c1C | 0 | 0 | 0 | 0 | -
CCOC(=O)C1CCCN(C(=O)c2cc3cc4ccc(OC)cc4nc3o2)C1 (stereo not given) | 0 | 0 | 0 | 0 | 0
Cc1ccc(NC(=O)c2c(C(F)(F)F)nn(C)c2SCc2ccc(Cl)cc2)cc1C | 0 | 0 | 0 | 0 | 0
CCOC(=O)c1sc(-c2ccccc2)cc1NC(=O)Nc1ccccc1 | 16 | - | 0 | 0 | 0
CCSC(=O)N=Nc1ccc(O)cc1 | 0 | - | 0 | 0 | -
CC1(C(=O)NCc2ccccc2Br)CCN1Cc1ccc(-c2ccccc2)o1 (stereo not given) | - | - | 0 | 0 | -
COc1ccc(CN(C(=S)Nc2ccccc2)C2CC(=O)N(c3ccc(F)cc3)C2=O)cc1 (stereo not given) | 32 | 0 | 0 | 0 | 0
Cc1cccc(C)c1NC(=O)c1cc(-c2ccccn2)nc2ccccc12 | 0 | 0 | 0 | 0 | 0
O=C(Nc1cccc(O)c1)c1cc(-c2ccccc2Cl)on1 | 30 | 0 | 0 | 0 | 0
O=C(/C=C/c1ccc(Cl)cc1)NC(=S)Nc1ccccc1C(=O)O | 0 | 0 | 0 | 0 | 0
COc1ccc(/C=C/c2ccc3cccc(O)c3n2)cc1Br | 37 | 0 | 0 | 0 | 0
COc1ccccc1CN(C)CC(=O)Nc1ccccc1-c1ccccc1 | 0 | 0 | 0 | 0 | 0
COC(=O)CN1C(=S)N(Cc2ccccc2)C(=O)C1CC(=O)Nc1ccc(Br)cc1 (stereo not given) | 18 | 0 | 0 | 0 | 0
SMILES | GRIN3A LBD mod | beta cell repl | MPTP inh | FAS-TE inh | p-CIP stab down
COc1cc(Br)cc(/C=N/NC(=O)Cc2ccc(C(F)(F)F)cc2[N+](=O)[O-])c1O | 25 | 0 | 0 | 0 | 0
O=C(O)c1cccc(NC(=O)c2cn(-c3ccccc3)nc2-c2ccncc2)c1 | 0 | 0 | - | - | 0
COCCOC1CCN(C(=O)C2CCC(=O)N(CCc3ccc(OC)cc3)C2)CC1 (stereo not given) | 0 | 0 | 0 | 0 | 0
CCOC(=O)c1cn(Cc2ccccc2)c2cc(C)nn2c1=O | 11 | 0 | 0 | 0 | 0
CCc1nc2ccc(C(=O)NCCCn3ccnc3)cn2c1N(C)C(=O)C1CCCCC1 | - | - | 0 | 0 | -
Cc1cccc(OCCNc2ccc([N+](=O)[O-])cn2)c1 | 0 | 0 | 0 | 0 | 0
O=C1NC[C@@H](CCCCN2C[C@H](Cc3ccc(O)cc3)N(CCc3ccc(O)cc3)C(=O)C2=O)N(Cc2ccccc2)C1=O | - | - | 0 | 0 | -
CCNC(=O)C1(C)CCCN(Cc2cccc3c(OC)cc(C(=O)OCC)cc23)C1 (stereo not given) | - | - | 0 | 0 | -
O=C(OCC(=O)c1c[nH]c2ccccc12)c1cc2ccccc2cc1O | 32 | 0 | 0 | 0 | 0
Oc1ccc(/C=N/N2CCCCC2)c(O)c1 | 33 | 0 | 0 | 0 | 0
O=C(CCCOc1ccccc1)Nc1cccc([N+](=O)[O-])c1 | 0 | 0 | 0 | 0 | 0
COc1ccc(/C=C/C(=O)Nc2cccc(F)c2)cc1S(=O)(=O)N1CCOCC1 | 10 | 0 | 0 | 0 | 0
COCCN(CC(=O)Nc1cccc(C)c1C)C(=O)/C=C/c1ccc2c(c1)OCCO2 | - | - | 0 | 0 | -
NNC(=O)c1cc(-c2ccc(N)cc2)nc2ccc(Br)cc12 | 18.1 | 0 | 0 | 0 | 0
Oc1cnn(-c2ccccc2)c1 | 15 | 0 | 0 | 0 | 0
COc1ccc(NC(=O)c2cccc(N3C(=O)c4cccc([N+](=O)[O-])c4C3=O)c2)cc1 | 0 | 0 | 0 | 0 | 0
CCOc1ccccc1CN1CCNC(=O)C1CC(=O)N(C)Cc1nonc1C (stereo not given) | 0 | 0 | 0 | 0 | 0
COc1cc(/C=C2\C(=O)N(c3ccc(NC(C)=O)cc3)N=C2c2ccccc2)ccc1O | 0 | 0 | 0 | 0 | 0
Cc1ccc(N2C(=O)CS/C2=C(\C(Cl)=C(Cl)Cl)[N+](=O)[O-])cc1 | 11 | 0 | 0 | 0 | 0
O=C(O)c1cccc(NC(=O)c2cn(-c3ccccc3)nc2-c2cccc(Br)c2)c1 | 15 | 0 | 0 | 0 | 0
O=C(NCc1ccc(Cl)c(Cl)c1)c1cc(C2CCCCN2C(=O)OCCF)on1 (stereo not given) | - | - | 0 | 0 | -
CNC(=S)N(Cc1ccc2c(c1)OCO2)C1CC(=O)N(c2ccc(F)cc2)C1=O (stereo not given) | 22 | 0 | 0 | 0 | 0
OC(c1ccc2c(c1)OCO2)c1ncc(-c2cccc(C(F)(F)F)c2)[nH]1 (stereo not given) | - | - | 0 | 0 | -
O=C1CC(c2ccc(O)cc2)Oc2cc(O)cc(O)c21 (stereo not given) | 0 | 0 | 0 | 0 | 0
CCN(CC)S(=O)(=O)c1ccc2[nH]c(=O)cc(C(=O)NCC3CCCO3)c2c1 (stereo not given) | 17 | 0 | 0 | 0 | -
SMILES | GRIN3A LBD mod | beta cell repl | MPTP inh | FAS-TE inh | p-CIP stab down
Cc1cc(C)cc(C(=O)Nc2ccc(NC(=O)c3cccs3)cc2)c1 | 27 | 0 | 0 | 0 | 0
Cn1c(C(=O)Nc2ccccc2)cc2sccc21 | 22 | 0 | 0 | 0 | 0
CCOC(=O)c1c(C)n(-c2ccc(C)cc2)c2c(C(C(C)=O)C(=O)O)c(Br)c(O)c(O)c12 (stereo not given) | 20 | 0 | 0 | 0 | 0
C=CCn1c(=NC(=O)c2cc(-c3cccs3)nc3ccccc23)sc2cc(S(N)(=O)=O)ccc21 | 28 | 0 | 0 | 0 | 0
CCNC(=O)C1(C)CCN(C(=O)CCc2ccccc2)C1 (stereo not given) | - | - | 0 | 0 | -
C=CCNC(=O)N1CCc2[nH]c3ccc(F)cc3c2C1 | 0 | 0 | 0 | 0 | 0
CCCCC[C@H](C)N1C[C@@H](COCc2ccccc2)Oc2cc(N3CC[C@H](O)C3)ccc2S1(=O)=O | - | - | 0 | 0 | -
CC(=O)N1CCN(S(=O)(=O)c2cccc(C(=O)N3CCN(S(=O)(=O)c4c(C)c(C)cc(C)c4C)CC3)c2)CC1 | - | - | 0 | 0 | -
Cc1ccc(NC(=O)c2cc(-c3ccccc3O)n[nH]2)cc1Cl | 26 | 0 | 0 | 0 | 0
COc1ccccc1-c1cnn2c(NCc3ccccc3)cc(C)nc12 | 10 | 0 | 0 | 0 | 0
